p53ts 39C kill: qHTS Screen for Compounds that Selectively Target Cancer Cells with p53 Mutations: Cytotoxicity of p53ts Cells at the Nonpermissive Temperature. H1299-p53A138V viability at 39C, ATP luminescence, 24 h. Potency, µM (top dose mostly 46.1 µM), for inactives: at the top dose activity change, negative = cell killing, hits mostly cytotoxic. actives 1.5% (n = 130,000); note: potency is the fitted concentration of half-maximal effect; % is set by controls: 0 for no effect and ±100 for the full control effect; nearly all actives have a fitted effect of over 55% in size
DNA Pol III inh: qHTS Assay for Inhibitors of DNA Polymerase III Holoenzyme System; reconstituted DNA polymerase III holoenzyme replication, biochemical; Potency, µM (titrated, usually from 57.1 µM), for inactives: at the top dose activity change, negative = inhibition; actives 0.25% (n = 71,000); AID 603, 2007; note: potency is the fitted concentration of half-maximal effect; % is set by controls: 0 for no effect and ±100 for the full control effect
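Reconstituted *E. coli* holoenzyme (0.35 nM Pol III, 1 nM beta, 154 nM SSB, 2 nM primase) was preincubated with compound for 15 min at RT. Synthesis on 1.4 nM ssM13Gori ran 35 min, then was stopped with PicoGreen/EDTA and read as dsDNA fluorescence.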
TsaE inh: qHTS Assay for Inhibitors of YjeE | tRNA threonylcarbamoyladenosine biosynthesis protein TsaE (Escherichia coli (strain … | purified YjeE enzyme, qHTS inhibition assay | Potency, µM | actives 0.05% (n = 71,000)
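Fluorescence polarization of a BODIPY Texas Red–ADP probe (2 uM) bound to purified YjeE (10 uM) was read after 15 min room-temperature incubation with compounds. Loss of polarization marks inhibitors; ADP serves as titrated control.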
Tau filament bind: qHTS Assay for Tau Filament Binding | Potency, µM (doses to about 57.1 µM), inactives show at the top dose activity change, negative = inhibition | recombinant tau filaments, thioflavin S fluorescence, 15 h; filaments grown with octadecylsulfate alongside compound | actives 2% (n = 71,000);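 note: potency is the fitted concentration of half-maximal effect; % is set by controls: 0 for no effect and ±100 for the full control effect; actives lower thioflavin S fluorescence by blocking filaments or displacing dye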
Target sequence (P10636 whole entry, looked up): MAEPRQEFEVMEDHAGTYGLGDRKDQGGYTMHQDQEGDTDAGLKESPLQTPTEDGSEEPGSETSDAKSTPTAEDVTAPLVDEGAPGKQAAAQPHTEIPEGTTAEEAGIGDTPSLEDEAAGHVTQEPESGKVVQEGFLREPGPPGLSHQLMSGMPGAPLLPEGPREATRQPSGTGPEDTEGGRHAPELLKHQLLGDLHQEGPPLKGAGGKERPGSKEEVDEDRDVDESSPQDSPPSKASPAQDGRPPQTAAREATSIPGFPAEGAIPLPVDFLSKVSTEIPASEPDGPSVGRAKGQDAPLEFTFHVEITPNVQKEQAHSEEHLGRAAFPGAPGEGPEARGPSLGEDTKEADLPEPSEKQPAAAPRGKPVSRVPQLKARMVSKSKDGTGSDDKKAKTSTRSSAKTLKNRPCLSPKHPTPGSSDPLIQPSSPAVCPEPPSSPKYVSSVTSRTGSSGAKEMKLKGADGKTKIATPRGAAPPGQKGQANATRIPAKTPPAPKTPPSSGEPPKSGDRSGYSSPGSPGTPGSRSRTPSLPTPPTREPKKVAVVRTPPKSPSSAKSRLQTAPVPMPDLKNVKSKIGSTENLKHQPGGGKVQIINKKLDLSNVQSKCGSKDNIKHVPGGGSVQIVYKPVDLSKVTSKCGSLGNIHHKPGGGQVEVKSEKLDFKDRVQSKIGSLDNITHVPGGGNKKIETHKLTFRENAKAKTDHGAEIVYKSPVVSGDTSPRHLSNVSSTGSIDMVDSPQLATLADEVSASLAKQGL
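Thioflavine S fluorescence (ex 450, em 510 nm) reports filaments formed from 1 uM human tau plus 30 uM ODS over 15 h at 37 C (10 mM HEPES pH 7.4, 100 mM NaCl, 5 mM DTT); compounds displacing dye or blocking filaments lower signal.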
ERK AVP inh: qHTS Assay for Inhibitors of the ERK Signaling Pathway using a Homogeneous Screening Assay | HEK293-V1b, vasopressin-stimulated pERK AlphaScreen | Potency, µM (series often up to 57.5 µM), without a hit: at the highest dose activity, negative = inhibition, usual class: inhibitors | actives 0.99% (n = 72,000) | AID 995, 2007; note: potency is the fitted concentration of half-maximal effect; % is set by controls: 0 for no effect and ±100 for the full control effect; nearly all actives have a fitted effect of over 55% in size
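HEK293 cells stably expressing V1b receptor, preincubated 30 min at 37 °C with compound, then stimulated 5 min with 25 nM vasopressin. Phospho-ERK by AlphaScreen SureFire after 5 h RT; normalized to DMSO and vasopressin; AC50 by Hill fit.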
p53ts 32C kill: qHTS Screen for Compounds that Selectively Target Cancer Cells with p53 Mutations: Cytotoxicity of p53ts Cells at the Permissive Temperature | H1299-p53A138V at 32C, ATP luminescence viability, 24 h | Potency, µM (titrated, usually from 46.1 µM), inactives show at the highest dose activity change, negative = cytotoxicity, usual class: cytotoxic | actives 0.93% (n = 130,000) | AID 924, 2007;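 note: potency is the fitted concentration of half-maximal effect; 0% = DMSO and -100% = full killing by reference compound; nearly all actives have a fitted effect of over 55% in size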
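ATP-content luminescence (ATPlite) read-out after 24 h compound exposure at 32C in H1299-p53A138V cells (600/well). Tested up to 46 uM. Normalized to DMSO (0%) and 100 uM tamoxifen (100% killing); Hill-fit AC50.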
* marks the source's active call; other numbers are inactive results; ! = a repeat was not active; [ ] = dose if it differs, or a comment. Only some compounds are listed: those with a hit (about 3.2% of all), similar ones and a draw of the others. Calls come from the whole dose curve; as a rule, active = well fitted curve in the direction sought with a large enough effect; inconclusive = small, poorly fitted or top-dose-only effect, or another doubt; inactive = no such curve, though single readings can be large; an effect the other way counts as inactive or inconclusive.

For Cc1ccc(NC(=O)CN2C(=O)C3(SCC(=O)N3c3cccc(Cl)c3)c3ccccc32)cc1C (stereo not given) the results were p53ts 39C kill -25% and p53ts 32C kill inconclusive.
`N=C(N)c1ccc(N)cc1` gave p53ts 39C kill 12%, DNA Pol III inh -4%, TsaE inh inactive, Tau filament bind -4%, ERK AVP inh -3% and p53ts 32C kill 13%.
CSc1ccc2c(c1)[C@H](N1CCN(C)CC1)Cc1ccccc1S2 was read as p53ts 39C kill 32µM*, DNA Pol III inh -3%, TsaE inh inactive, Tau filament bind -96%, ERK AVP inh -7% and p53ts 32C kill 25µM*!.
For Cc1ccc(-n2ncc3c(N4CCN(Cc5ccccc5)CC4)ncnc32)cc1C the results were p53ts 39C kill 32µM* and p53ts 32C kill 20µM*.
`COC(=O)C1=C(C)NC(=O)CC1c1ccccc1F` (stereo not given) gave p53ts 39C kill 25%, DNA Pol III inh 3%, TsaE inh inactive, Tau filament bind 2%, ERK AVP inh -14% and p53ts 32C kill 6%.
COc1cc2c(cc1OC)-c1cc(OCc3cccnc3)nc(=O)n1CC2 was read as p53ts 39C kill 4%, DNA Pol III inh -4%, TsaE inh inactive, Tau filament bind 4%, ERK AVP inh 13µM* and p53ts 32C kill -10%.
COc1ccc(CC(=O)NC2CC(C)(C)NC(C)(C)C2)cc1 was read as p53ts 39C kill -2% and p53ts 32C kill 4%.
Screening O=C(Nc1cccc(C(F)(F)F)c1)c1cc(CN2CCOCC2)on1 returned p53ts 39C kill -7% and p53ts 32C kill -7%.
`CC(=O)c1ccc(N2CCN(S(=O)(=O)c3cc(-c4onc(C)c4C)ccc3C)CC2)cc1` gave p53ts 39C kill -26% and p53ts 32C kill -4%.
`Cc1cc(C)n2nc3nc(N4CCCCC4)nc(-c4ccco4)c3c2n1` gave p53ts 39C kill -5%, DNA Pol III inh -19%, TsaE inh inactive, Tau filament bind 20µM*, ERK AVP inh 33% and p53ts 32C kill 6%.
For Cc1onc(-c2ccccc2Cl)c1C(=O)Oc1cc(F)cc(F)c1 the results were p53ts 39C kill -19% and p53ts 32C kill inconclusive.
Screening CCNC(=O)c1c(NC(=O)c2nc(S(=O)(=O)CC)ncc2Cl)sc2c1CCCC2 returned p53ts 39C kill 3.2µM* and p53ts 32C kill inconclusive.
Screening CCOc1ccc(NC(=O)c2ccncc2)cc1 returned p53ts 39C kill -7%, DNA Pol III inh 0%, TsaE inh inactive, Tau filament bind 4%, ERK AVP inh 10% and p53ts 32C kill -15%.
Cc1nn(Cc2ccc(Cl)cc2Cl)c(C)c1NC(=O)CCl was read as p53ts 39C kill 5.6µM* and p53ts 32C kill 18µM*.
`O=C(Nc1ccc(-c2nc3ccccc3o2)c(O)c1)c1cc(-n2cnnc2)ccc1Cl` gave p53ts 39C kill inconclusive, DNA Pol III inh 1%, TsaE inh inactive, Tau filament bind inactive, ERK AVP inh 6.3µM* and p53ts 32C kill inconclusive.
For O=C(c1ccc(Cl)cc1)N1CCCCC(Sc2nnc(-c3ccc4c(c3)OCO4)o2)C1=O (stereo not given) the results were p53ts 39C kill inconclusive, DNA Pol III inh -5%, TsaE inh inactive, Tau filament bind 11%, ERK AVP inh 2% and p53ts 32C kill 7.9µM*.
Screening Cc1ccc(S(=O)(=O)NCC(Nc2cccc(Cl)c2)c2ccccc2)cc1 (stereo not given) returned p53ts 39C kill 16µM* and p53ts 32C kill inconclusive.
`CC(=O)N[C@@H](CC(=O)O)C(=O)N[C@@H](CCC(=O)O)C(=O)O` gave p53ts 39C kill -3%, DNA Pol III inh 20µM*!, TsaE inh inactive, Tau filament bind -20%, ERK AVP inh 17% and p53ts 32C kill -1%.
Cc1ccc(C)c(N2CCN(CCCNC(=O)c3ccc4nc(C(C)C)oc4c3)CC2)c1 was read as p53ts 39C kill -21% and p53ts 32C kill -14%.
`Cc1ccc(-c2nc3nc4ccccc4nc3n2Cc2ccco2)cc1` gave p53ts 39C kill 13µM*, DNA Pol III inh -2%, TsaE inh inactive, Tau filament bind 16µM*, ERK AVP inh -6% and p53ts 32C kill 13µM*.
Screening CC(=O)Nc1ccc(OC[C@@H](O)CNC(C)C)cc1 returned p53ts 39C kill 5%, DNA Pol III inh -2%, TsaE inh inactive, Tau filament bind 40µM*!, ERK AVP inh 4% and p53ts 32C kill 4%.
Screening O=c1c(-c2cccs2)nc2cnc(Nc3ccccc3)nc2n1C[C@H]1CCCO1 returned p53ts 39C kill -5%, DNA Pol III inh 0%, TsaE inh inactive, Tau filament bind 432%, ERK AVP inh 13% and p53ts 32C kill -1%.
`CC(C)NC(=O)CN1C(=O)c2cccnc2Sc2ccccc21` gave p53ts 39C kill -12% and p53ts 32C kill 6%.
For COc1cccc(-n2c(SCC(=O)Nc3cccc(Cl)c3)nc3c(oc4ccccc43)c2=O)c1 the results were p53ts 39C kill -11% and p53ts 32C kill 8%.
`Cc1cc(C)cc(Nc2cc(C(=O)NCCCN(C)C3CCCCC3)c3ccccc3n2)c1` gave p53ts 39C kill 7.9µM* and p53ts 32C kill inconclusive.
For O=C(c1cccc(F)c1)N1CCC2(CC1)CCN(c1cccc(-c3ccccc3)c1)CC2 the results were p53ts 39C kill 4%, DNA Pol III inh 8%, TsaE inh inactive, Tau filament bind 25µM*, ERK AVP inh -7% and p53ts 32C kill -5%.
Screening COc1ccccc1C(=O)Nc1nnc(S(=O)(=O)N(C)c2ccc(Cl)cc2)s1 returned p53ts 39C kill -13% and p53ts 32C kill 6%.
For CCOc1ccc(NC(=O)CS(=O)(=O)Cc2nc(-c3ccc(C)cc3)oc2C)cc1 the results were p53ts 39C kill 9% and p53ts 32C kill 1%.
`CC#C[C@]1(O)CC[C@H]2[C@@H]3CCC4=CC(=O)CCC4=C3[C@H](c3ccc(N(C)C)cc3)C[C@@]21C` gave p53ts 39C kill 72%, DNA Pol III inh -4%, TsaE inh inactive, Tau filament bind 32µM*, ERK AVP inh 13µM* and p53ts 32C kill 18%.
Screening N#Cc1sc2nc(C3CC3)cc(-c3ccccc3)c2c1N returned p53ts 39C kill 12% and p53ts 32C kill 4%.
Cc1ccc(C)c(N2CCN(S(=O)(=O)c3cc(C(=O)Nc4ccccc4C(F)(F)F)ccc3F)CC2)c1 was read as p53ts 39C kill -1% and p53ts 32C kill 12%.
